# Compounds with a hit are over-represented: about 3.7% of the library has one in this group of screens.
# Bead autofluor: counter-screen for toxin protease inhibitors: compound fluorescence | compound autofluorescence counterscreen, microsphere flow cytometry; active compounds read high | fluorescence intensity (test concentration not listed) | 3.1% of 360,000 active | AID 624483; in the data active = fluorescence intensity above about 16000; inconclusive = no clear call, values can overlap the other calls
# MazF activator: increases E. coli MazEF RNase cleavage of RNA. P0AE70. FAM/BHQ RNA-DNA oligo cleavage fluorescence, 5 h. activation, % at 20 µM. 0.32% of 350,000 active. AID 504720; in the data active = activation above about 50%
# BoNT-A LC inh2: blocks Botulinum neurotoxin A light chain protease. multiplex microsphere protease substrate cleavage, flow cytometry. inhibition, % at 10 µM. 0.17% of 360,000 active. AID 588499; also: plate controls were buffer without enzyme for full effect and enzyme alone for no effect
# Anthrax LF inh2: anthrax lethal factor protease inhibition | P15917 | multiplex microsphere protease cleavage assay, LF | inhibition, % at 10 µM | 0.12% of 360,000 active | AID 588501; also: plate controls were buffer without enzyme for full effect and enzyme alone for no effect
# Target sequence (P15917 whole entry, looked up): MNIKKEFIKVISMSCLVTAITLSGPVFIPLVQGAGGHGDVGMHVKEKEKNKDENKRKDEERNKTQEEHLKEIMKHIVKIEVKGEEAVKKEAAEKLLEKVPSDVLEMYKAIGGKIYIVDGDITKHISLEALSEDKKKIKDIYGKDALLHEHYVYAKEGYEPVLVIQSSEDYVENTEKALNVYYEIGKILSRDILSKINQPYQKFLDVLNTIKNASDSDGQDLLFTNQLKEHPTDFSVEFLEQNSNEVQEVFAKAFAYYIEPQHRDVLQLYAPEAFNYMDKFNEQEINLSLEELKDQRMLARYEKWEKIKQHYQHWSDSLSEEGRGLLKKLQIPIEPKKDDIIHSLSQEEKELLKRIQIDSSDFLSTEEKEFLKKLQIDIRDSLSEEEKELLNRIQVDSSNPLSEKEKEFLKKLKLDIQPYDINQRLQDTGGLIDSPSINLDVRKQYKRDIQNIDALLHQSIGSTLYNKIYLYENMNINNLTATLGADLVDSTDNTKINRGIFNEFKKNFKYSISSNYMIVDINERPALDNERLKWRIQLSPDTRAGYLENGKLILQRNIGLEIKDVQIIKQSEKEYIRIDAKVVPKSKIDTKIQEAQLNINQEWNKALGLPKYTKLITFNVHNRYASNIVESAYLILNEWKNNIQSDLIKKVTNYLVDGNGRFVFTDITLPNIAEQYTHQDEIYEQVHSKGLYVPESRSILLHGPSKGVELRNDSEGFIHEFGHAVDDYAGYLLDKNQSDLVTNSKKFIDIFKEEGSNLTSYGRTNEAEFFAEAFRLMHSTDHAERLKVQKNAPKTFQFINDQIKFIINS
# BoNT-F LC inh: BoNT F light chain protease inhibition; Multiplex microsphere protease cleavage assay, flow cytometry; AID 588497; inhibition, % at 10 µM; 0.22% of 360,000 active; in the data active = inhibition above about 35%, passing the limit was not always enough; inconclusive = no clear call, values can overlap the other calls; also: plate controls were buffer without enzyme for full effect and enzyme alone for no effect
# BoNTA LC inh 1: inhibitors of Botulinum neurotoxin A light chain protease | AID 602139 | inhibition, % at 10 µM | multiplex microsphere protease assay, flow cytometry | 3% of 720 active | shares compounds with BoNT-F LC inh; in the data active = inhibition above about 32%
# BoNT-F LC CP1: blocks botulinum neurotoxin F light chain protease | AID 602140 | 720 tested, under 10 active | multiplex microsphere protease cleavage assay, flow cytometry | shares compounds with BoNT-F LC inh | inhibition, % at 10 µM; call rule not given here
# LF protease CP1: blocks anthrax lethal factor protease; shares compounds with BoNT-F LC inh; multiplex microsphere protease cleavage assay, LF; inhibition, % at 10 µM; 720 tested, under 10 active; AID 602142; call rule not given here
# Numbers without * were called inactive; ? = inconclusive; . = not tested or not shown. Rule as the data show it, unless noted: active = inhibition above about 30%; inconclusive = no clear call, values can overlap the other calls; inactive = below that.
SMILES,Bead autofluor,MazF activator,BoNT-A LC inh2,Anthrax LF inh2,BoNT-F LC inh,BoNTA LC inh 1,BoNT-F LC CP1,LF protease CP1
O=C(O)C1CCCCC1C(=O)NCCCN1CCCC1=O (centres undefined),4270,-5,-3,0,48*,0,-5,-3
CN1C(=O)C(=Cc2cn(CC(=O)N3CCCC3)c3ccccc23)C(=O)N(C)C1=O,4764,-5,-2,-4,0,.,.,.
O=C(O)CS(=O)(=O)CC(=O)NCc1cccc(C(F)(F)F)c1,2638,-4,4,2,50*,0,-6,-2
CC1(C(=O)NS(=O)(=O)c2cccc(F)c2)CCN1C(=O)c1ccccc1 (centres undefined),3788,.,0,-4,-4,.,.,.
COc1ccc(CCNC(=O)CCCc2ccccc2)cc1OC,3365,2,2,10,35*,0,-5,2
O=C(COc1ccc(S(=O)(=O)NCc2ccccc2)cc1Cl)NCc1ccccn1,2862,5,13,22,68*,2,-4,-1
Cc1ccc2cc(C#N)c(N3CCN(C(=O)c4cccs4)CC3)nc2c1,3441,8,-3,-12,40*,-3,-10,-5
COc1ccc(-c2nnc(SCC(=O)Nc3ccc(C(=O)O)cc3)n2-c2ccc(Cl)cc2)cc1,3869,6,0,28,10,0,0,-2
COc1ccc(Cl)cc1NC(=O)C1CC(c2c(F)cccc2Cl)=NO1 (centres undefined),3506,6,1,-4,37*,0,-5,-1
Cc1nn(-c2ccccc2)c2sc(C(=O)N3CCCCC3)cc12,5079,-14,0,5,38*,2,4,2
COc1cccc(NC(=O)CN(C)C(=O)CCC(=O)c2cc(C)sc2C)c1,4033,2,68*,-2,?,0,-6,0
Cc1ccccc1NC(=O)c1cccnc1,3631,4,3,10,66*,0,-1,1
CCCC(=O)N1CCCC1(C)C(=O)NCc1ccc(SC)cc1 (centres undefined),3596,.,0,3,-6,.,.,.
CCc1ccc(OCCCC(=O)Nc2ccc(N3CCCCC3)cc2)cc1,5583,9,-4,-7,40*,-2,4,-4
CCOC(=O)CCCCC(=O)c1[nH]c(=O)[nH]c1C[n+]1ccc(C)cc1,4458,-3,0,-3,-2,.,.,.
Cc1cccc(CSCCNC(=O)CSCc2ccc([N+](=O)[O-])cc2)c1,.,-10,.,.,.,.,.,.
c1ccc(OCc2nn3c(-c4ccccn4)nnc3s2)cc1,9463,0,0,-11,-1,.,.,.
COc1cc2oc(=O)cc(CN(Cc3ccccc3)Cc3ccccc3)c2cc1Cl,4393,.,0,-3,-2,.,.,.
COc1ccc(OC)c(NC(=O)CCNS(=O)(=O)c2ccc3c(c2)CC(C)N3C(C)=O)c1 (centres undefined),3876,3,0,-11,-10,.,.,.
COc1cc(C(O)c2nc(-c3ccc(F)c(Cl)c3)cs2)ccc1F (centres undefined),3428,.,0,-4,2,.,.,.
Clc1ccc(Cc2ccc(SCc3ccccc3)nn2)c(Cl)c1,?,-6,21,22,43*,0,2,-1
N=c1sc2ccccc2n1-c1ccccc1,10239,10,32*,27,20,2,0,2
CC(C)CCn1c(-c2nonc2N)nc2ccccc21,3532,0,1,-7,32,-1,-4,-2
CCN(CC)C(=O)Cn1cc(C(=O)C(=O)Nc2ccc3c(c2)OCCO3)c2ccccc21,5852,1,-1,0,0,.,.,.
COc1ccc(CCNC(=O)Cn2nnc(-c3ccc(N4CCOCC4)cc3)n2)cc1OC,10812,3,0,-5,9,.,.,.
SMILES,Bead autofluor,MazF activator,BoNT-A LC inh2,Anthrax LF inh2,BoNT-F LC inh,BoNTA LC inh 1,BoNT-F LC CP1,LF protease CP1
O=C(NC1CCCCC1)C1c2ccccc2OCC(=O)N1Cc1ccccn1 (centres undefined),6091,.,0,2,-4,.,.,.
N#Cc1c(-c2ccco2)nc(SCc2ccc(F)cc2)[nH]c1=O,5825,6,0,-9,0,.,.,.
O=C(NCc1cccc(Cl)c1)N1CCN(S(=O)(=O)c2ccccc2F)CC1,3551,8,6,-7,69*,0,-7,4
O=C(Nc1nc(-c2ccccc2)c(-c2ccccc2)s1)c1ccc(S(=O)(=O)N2CCCCC2)cc1,11466,-2,0,-6,-7,-1,-6,-5
COc1ccc(Cn2c(=O)[nH]c3cc(OC)c(OC)cc3c2=O)cc1,3925,7,4,-9,36*,0,1,-2
COc1ccc(CNC(=O)c2cccc(NC(=O)c3ccccc3)c2)cc1,2804,-18,4,0,40*,0,-7,-2
CCN(CC(=O)Nc1c(F)cccc1F)C(=O)C1(c2ccccc2)CC1,5517,-3,1,3,6,.,.,.
Cc1nnc(NC(=O)CSCc2ccccc2)s1,6166,7,-1,-8,-12,.,.,.
N#Cc1c(NC(=O)CSc2nc(N)cc(=O)[nH]2)sc2c1CCCCCC2,10934,5,0,-2,3,.,.,.
O=C(CN(Cc1ccccc1)S(=O)(=O)c1ccc2c(c1)OCCO2)Nc1ccc2c(c1)OCCO2,4248,-22,0,-7,-5,.,.,.
CC(C)N(Cc1ccccc1)C(=O)CC(=O)N(Cc1ccccc1)C(C)C,5070,-12,9,12,36*,0,-4,-2
O=S(=O)(c1ccc(Cl)cc1)N1CCN(c2ccccn2)CC1,3973,2,-3,-6,48*,1,-4,-6
COC(=O)[C@H]1C[C@H](OC(=O)Nc2c(C)noc2C)[C@@]2(O)CN(S(=O)(=O)c3ccc(C)cc3)CC2[C@H]1C(=O)OC (some centres undefined),3826,5,0,5,2,.,.,.
COc1ccc2nc(NC(=O)CSC(C)C(=O)Nc3cc(C)on3)sc2c1 (centres undefined),4402,6,85*,?,?,1,-1,2
COc1cc(CCC(=O)O)on1,3555,-1,3,4,62*,0,-4,-2
COc1ccc(N(C(=O)c2snc(C(N)=O)c2N)C(C(=O)NCC2CCCO2)c2ccc3ncccc3c2)cc1OC (centres undefined),3435,-2,-2,1,38*,0,-7,1
COc1ccc(-c2nnc(OC)c3ccccc23)cc1,4236,6,3,7,37*,0,-2,-4
CC(C)c1ccc(OCC(=O)Nc2ccncc2)cc1,3498,4,1,15,43*,-2,-1,5
O=C(Nc1cccc(C(F)(F)F)c1)c1sc(Cl)nc1C(F)(F)F,3457,-1,0,33*,40*,1,-3,-2
